# Columns and labels:
# Test in all cases: DAPPL (digital affinity profiling via proximity ligation, sequencing); 10 mM Tris-HCl pH 7.5, 50 mM NaCl, 1 mM DTT, 4% glycerol, room temperature, 30 min; GST-TFs on glutathione beads, 16-mer random dsDNA library, 0.1% formaldehyde crosslink after washing; high values mean tight binding
# [1] = biological target: HSF1 (Homo sapiens, UniProt Q00613 1-529); details: protein: recombinant; tags: N-terminal GST; chain copies: 3; dsDNA, one strand shown
# Summary of the method: (§1)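 Binding signal is each hexamer's read frequency for a factor divided by its frequency in the tag-only sample. The factors were GST-fused human transcription factors from yeast, captured on glutathione beads, DNA-barcoded and pooled with that sample. Pools were incubated with 200 nmole of a random double-stranded 16-mer DNA library in Tris/NaCl/DTT/glycerol buffer at room temperature for 30 min, then washed, crosslinked with 0.1% formaldehyde, proximity-ligated with BsaI/T4 ligase (1 h, 37 °C), PCR-amplified and sequenced on an Illumina NextSeq500.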
# [2] = biological target: CRX (Homo sapiens, UniProt O43186 1-299); details: protein: recombinant; tags: N-terminal GST; dsDNA, one strand shown
# Chain of CRX (O43186 whole entry): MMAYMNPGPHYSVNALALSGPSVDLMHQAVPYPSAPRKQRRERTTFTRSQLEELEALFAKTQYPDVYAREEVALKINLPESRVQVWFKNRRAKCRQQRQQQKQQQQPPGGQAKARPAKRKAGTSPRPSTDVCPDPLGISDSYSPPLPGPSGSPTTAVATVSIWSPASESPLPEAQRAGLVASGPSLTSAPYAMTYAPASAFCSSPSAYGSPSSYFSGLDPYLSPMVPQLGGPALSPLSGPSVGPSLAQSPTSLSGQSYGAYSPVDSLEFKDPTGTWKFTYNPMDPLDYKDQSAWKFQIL
# Summary of the method: as §1
# [3] = biological target: T1, ERG (Homo sapiens, UniProt P11308 1-479); details: protein: recombinant; tags: N-terminal GST; dsDNA, one strand shown
# T1 sequence: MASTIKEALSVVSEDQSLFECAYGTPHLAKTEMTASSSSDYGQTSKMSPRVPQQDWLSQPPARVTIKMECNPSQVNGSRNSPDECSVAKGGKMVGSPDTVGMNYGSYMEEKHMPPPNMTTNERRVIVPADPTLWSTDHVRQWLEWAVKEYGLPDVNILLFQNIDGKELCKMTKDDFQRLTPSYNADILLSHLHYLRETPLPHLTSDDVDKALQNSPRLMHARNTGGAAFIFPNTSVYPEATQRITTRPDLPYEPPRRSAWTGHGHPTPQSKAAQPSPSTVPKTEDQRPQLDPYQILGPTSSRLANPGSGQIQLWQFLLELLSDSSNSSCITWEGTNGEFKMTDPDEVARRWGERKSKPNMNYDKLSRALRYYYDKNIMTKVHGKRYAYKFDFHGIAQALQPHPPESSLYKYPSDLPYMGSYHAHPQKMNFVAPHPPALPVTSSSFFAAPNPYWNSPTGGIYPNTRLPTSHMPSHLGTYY
# Summary of the method: as §1
# [4] = biological target: SPI1 (Homo sapiens, UniProt P17947 1-270); details: protein: recombinant; tags: N-terminal GST; dsDNA, one strand shown
# Summary of the method: as §1
# [5] = biological target: T2, ETV2 (Homo sapiens, UniProt O00321 1-342); details: protein: recombinant; tags: N-terminal GST; dsDNA, one strand shown
# T2 sequence: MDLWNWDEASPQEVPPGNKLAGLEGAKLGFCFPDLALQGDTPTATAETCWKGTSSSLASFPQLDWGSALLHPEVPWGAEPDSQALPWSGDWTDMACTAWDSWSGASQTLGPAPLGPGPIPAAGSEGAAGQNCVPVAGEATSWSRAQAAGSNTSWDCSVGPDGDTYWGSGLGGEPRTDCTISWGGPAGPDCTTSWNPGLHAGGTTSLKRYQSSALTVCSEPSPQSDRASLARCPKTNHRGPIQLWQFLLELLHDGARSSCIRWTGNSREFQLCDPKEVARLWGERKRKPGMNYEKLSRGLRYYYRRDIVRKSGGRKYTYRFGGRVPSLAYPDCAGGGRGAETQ
# Summary of the method: as §1
# [6] = biological target: T3, SPDEF (Homo sapiens, UniProt O95238 1-335); details: protein: recombinant; tags: N-terminal GST; dsDNA, one strand shown
# T3 sequence: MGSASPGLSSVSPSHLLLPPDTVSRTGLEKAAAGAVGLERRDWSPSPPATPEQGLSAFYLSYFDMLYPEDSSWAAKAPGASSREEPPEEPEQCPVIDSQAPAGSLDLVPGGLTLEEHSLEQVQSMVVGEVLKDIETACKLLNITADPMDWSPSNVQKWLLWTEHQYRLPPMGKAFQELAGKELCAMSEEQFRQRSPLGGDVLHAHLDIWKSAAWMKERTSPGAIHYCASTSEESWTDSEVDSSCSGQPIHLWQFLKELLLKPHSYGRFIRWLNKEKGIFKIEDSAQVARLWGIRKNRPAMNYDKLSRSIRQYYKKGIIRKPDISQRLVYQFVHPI
# Summary of the method: as §1
# [7] = biological target: T4, ELK3 (Homo sapiens, UniProt P41970 1-407); details: protein: recombinant; tags: N-terminal GST; dsDNA, one strand shown
# T4 sequence: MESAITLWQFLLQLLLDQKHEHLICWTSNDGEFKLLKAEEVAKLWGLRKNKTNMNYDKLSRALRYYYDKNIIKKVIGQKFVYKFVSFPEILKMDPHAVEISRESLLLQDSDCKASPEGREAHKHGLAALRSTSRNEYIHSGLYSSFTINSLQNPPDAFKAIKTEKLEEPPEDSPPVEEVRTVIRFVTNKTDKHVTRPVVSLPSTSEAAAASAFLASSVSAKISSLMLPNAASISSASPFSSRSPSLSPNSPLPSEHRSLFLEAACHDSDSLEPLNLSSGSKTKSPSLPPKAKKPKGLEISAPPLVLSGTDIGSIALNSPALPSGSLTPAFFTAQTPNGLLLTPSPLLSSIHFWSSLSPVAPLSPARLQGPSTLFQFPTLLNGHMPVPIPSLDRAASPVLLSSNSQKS
# Summary of the method: as §1
# [8] = biological target: T5, ETV3L (Homo sapiens, UniProt Q6ZN32 1-361); details: protein: recombinant; tags: N-terminal GST; dsDNA, one strand shown
# T5 sequence: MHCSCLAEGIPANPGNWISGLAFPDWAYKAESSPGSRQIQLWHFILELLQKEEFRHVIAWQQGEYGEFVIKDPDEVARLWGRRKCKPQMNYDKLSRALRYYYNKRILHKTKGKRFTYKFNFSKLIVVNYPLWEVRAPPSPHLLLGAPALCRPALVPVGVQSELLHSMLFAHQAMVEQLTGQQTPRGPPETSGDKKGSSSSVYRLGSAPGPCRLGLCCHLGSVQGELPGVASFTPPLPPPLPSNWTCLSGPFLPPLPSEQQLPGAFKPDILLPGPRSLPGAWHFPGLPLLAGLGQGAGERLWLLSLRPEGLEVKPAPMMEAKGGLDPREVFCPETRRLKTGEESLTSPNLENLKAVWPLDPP
# Summary of the method: as §1
# [9] = biological target: T6, ELK1 (Homo sapiens, UniProt P19419 1-428); details: protein: recombinant; tags: N-terminal GST; dsDNA, one strand shown
# T6 sequence: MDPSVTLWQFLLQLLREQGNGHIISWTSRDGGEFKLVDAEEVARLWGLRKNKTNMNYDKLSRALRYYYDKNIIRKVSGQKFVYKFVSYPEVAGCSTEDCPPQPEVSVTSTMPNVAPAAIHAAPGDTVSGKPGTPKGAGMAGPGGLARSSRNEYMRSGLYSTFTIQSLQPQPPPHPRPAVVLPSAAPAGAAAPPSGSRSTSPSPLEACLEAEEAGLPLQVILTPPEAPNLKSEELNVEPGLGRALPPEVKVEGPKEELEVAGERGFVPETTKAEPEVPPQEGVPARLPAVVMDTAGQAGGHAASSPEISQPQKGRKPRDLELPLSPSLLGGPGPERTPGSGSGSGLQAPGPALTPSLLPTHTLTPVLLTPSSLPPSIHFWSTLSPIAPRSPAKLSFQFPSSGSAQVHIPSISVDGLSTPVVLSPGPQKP
# Summary of the method: as §1
# [10] = biological target: T7, EHF (Homo sapiens, UniProt Q9NZC4 1-300); details: protein: recombinant; tags: N-terminal GST; dsDNA, one strand shown
# T7 sequence: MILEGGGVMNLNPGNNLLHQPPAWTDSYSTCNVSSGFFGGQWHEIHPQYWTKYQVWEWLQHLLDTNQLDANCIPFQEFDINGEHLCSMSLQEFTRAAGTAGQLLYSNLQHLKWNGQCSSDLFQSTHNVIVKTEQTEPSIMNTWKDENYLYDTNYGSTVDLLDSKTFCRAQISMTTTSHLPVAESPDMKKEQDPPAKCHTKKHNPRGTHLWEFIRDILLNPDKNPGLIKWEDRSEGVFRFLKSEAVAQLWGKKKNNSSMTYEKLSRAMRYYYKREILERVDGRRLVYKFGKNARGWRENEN
# Summary of the method: as §1
# [11] = biological target: T8, ELF3 (Homo sapiens, UniProt P78545 1-371); details: protein: recombinant; tags: N-terminal GST; dsDNA, one strand shown
# T8 sequence: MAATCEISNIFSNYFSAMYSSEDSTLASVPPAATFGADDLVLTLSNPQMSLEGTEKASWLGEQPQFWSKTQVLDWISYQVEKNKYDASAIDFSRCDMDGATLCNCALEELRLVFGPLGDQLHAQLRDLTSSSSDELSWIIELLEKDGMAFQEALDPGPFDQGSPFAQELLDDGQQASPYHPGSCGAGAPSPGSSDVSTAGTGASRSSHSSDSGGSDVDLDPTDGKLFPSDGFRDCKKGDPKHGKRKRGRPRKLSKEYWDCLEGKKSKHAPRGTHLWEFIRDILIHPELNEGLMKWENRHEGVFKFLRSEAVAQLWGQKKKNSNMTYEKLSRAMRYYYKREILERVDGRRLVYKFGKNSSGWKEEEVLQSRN
# Summary of the method: as §1
# [12] = biological target: ETV6 (Homo sapiens, UniProt P41212 1-452); details: protein: recombinant; tags: N-terminal GST; dsDNA, one strand shown
# Chain of ETV6 (P41212 whole entry): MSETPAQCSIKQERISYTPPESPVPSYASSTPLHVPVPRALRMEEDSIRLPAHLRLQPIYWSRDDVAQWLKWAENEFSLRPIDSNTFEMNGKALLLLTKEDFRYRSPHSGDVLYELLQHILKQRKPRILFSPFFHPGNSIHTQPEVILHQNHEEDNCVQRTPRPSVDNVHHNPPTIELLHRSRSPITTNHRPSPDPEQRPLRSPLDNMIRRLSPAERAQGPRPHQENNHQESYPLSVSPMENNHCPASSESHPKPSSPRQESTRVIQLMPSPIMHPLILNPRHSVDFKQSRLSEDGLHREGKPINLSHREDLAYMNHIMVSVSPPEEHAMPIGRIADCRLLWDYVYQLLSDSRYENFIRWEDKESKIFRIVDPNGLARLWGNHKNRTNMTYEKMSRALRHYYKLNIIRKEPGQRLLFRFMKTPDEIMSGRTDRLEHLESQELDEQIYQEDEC
# Summary of the method: as §1
# Chain of HSF1 (Q00613 whole entry, the tested form may be a part): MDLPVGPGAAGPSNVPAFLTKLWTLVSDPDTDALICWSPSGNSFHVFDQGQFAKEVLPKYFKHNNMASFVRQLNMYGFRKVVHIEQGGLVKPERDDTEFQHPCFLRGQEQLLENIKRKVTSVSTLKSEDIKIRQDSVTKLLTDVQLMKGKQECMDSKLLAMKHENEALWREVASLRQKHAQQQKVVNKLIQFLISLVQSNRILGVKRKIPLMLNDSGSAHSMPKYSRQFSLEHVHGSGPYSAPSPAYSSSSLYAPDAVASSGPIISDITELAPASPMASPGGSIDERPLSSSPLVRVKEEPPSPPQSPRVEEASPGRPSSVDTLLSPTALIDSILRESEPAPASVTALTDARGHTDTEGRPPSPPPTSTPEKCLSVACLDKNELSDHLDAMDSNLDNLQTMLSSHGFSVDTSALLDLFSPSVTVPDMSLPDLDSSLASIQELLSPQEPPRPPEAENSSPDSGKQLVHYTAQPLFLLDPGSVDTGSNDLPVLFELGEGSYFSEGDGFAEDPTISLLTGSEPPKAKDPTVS
sequence,measurement,setting,value
TCCAGA,binding signal,[1],"3.36 fold enrichment (6-mer frequency, TF over GST control)"
same,binding signal,[2],"1.5 fold enrichment (6-mer frequency, TF over GST control)"
GCATTA,binding signal,[1],"1.16 fold enrichment (6-mer frequency, TF over GST control)"
same,binding signal,[2],"1.64 fold enrichment (6-mer frequency, TF over GST control)"
TTCAGA,binding signal,[3],"1.02 fold enrichment (6-mer frequency, TF over GST control)"
same,binding signal,[4],"1.04 fold enrichment (6-mer frequency, TF over GST control)"
same,binding signal,[1],"1.09 fold enrichment (6-mer frequency, TF over GST control)"
same,binding signal,[5],"1.08 fold enrichment (6-mer frequency, TF over GST control)"
same,binding signal,[2],"1.03 fold enrichment (6-mer frequency, TF over GST control)"
same,binding signal,[6],"1.01 fold enrichment (6-mer frequency, TF over GST control)"
CCAGAT,binding signal,[1],"1.61 fold enrichment (6-mer frequency, TF over GST control)"
same,binding signal,[2],"1.34 fold enrichment (6-mer frequency, TF over GST control)"
ATCAAG,binding signal,[7],"1.04 fold enrichment (6-mer frequency, TF over GST control)"
same,binding signal,[1],"1.03 fold enrichment (6-mer frequency, TF over GST control)"
same,binding signal,[5],"1.17 fold enrichment (6-mer frequency, TF over GST control)"
same,binding signal,[2],"1.19 fold enrichment (6-mer frequency, TF over GST control)"
same,binding signal,[8],"1.06 fold enrichment (6-mer frequency, TF over GST control)"
same,binding signal,[6],"1.01 fold enrichment (6-mer frequency, TF over GST control)"
AGAATG,binding signal,[9],"1.01 fold enrichment (6-mer frequency, TF over GST control)"
same,binding signal,[10],"1.02 fold enrichment (6-mer frequency, TF over GST control)"
same,binding signal,[4],"1.01 fold enrichment (6-mer frequency, TF over GST control)"
same,binding signal,[7],"1.01 fold enrichment (6-mer frequency, TF over GST control)"
same,binding signal,[1],"2.08 fold enrichment (6-mer frequency, TF over GST control)"
same,binding signal,[5],"1.01 fold enrichment (6-mer frequency, TF over GST control)"
same,binding signal,[11],"1.05 fold enrichment (6-mer frequency, TF over GST control)"
same,binding signal,[2],"1.09 fold enrichment (6-mer frequency, TF over GST control)"
ACCAGA,binding signal,[1],"1.55 fold enrichment (6-mer frequency, TF over GST control)"
same,binding signal,[5],"1.01 fold enrichment (6-mer frequency, TF over GST control)"
same,binding signal,[2],"1.06 fold enrichment (6-mer frequency, TF over GST control)"
TTAGGA,binding signal,[10],"1 fold enrichment (6-mer frequency, TF over GST control)"
same,binding signal,[1],"1.28 fold enrichment (6-mer frequency, TF over GST control)"
same,binding signal,[11],"1.02 fold enrichment (6-mer frequency, TF over GST control)"
same,binding signal,[2],"1.77 fold enrichment (6-mer frequency, TF over GST control)"
same,binding signal,[12],"1 fold enrichment (6-mer frequency, TF over GST control)"

# — article PMC7862700, “An all-to-all approach to the identification of sequence-specific readers for epigenetic DNA modifications on cytosine”
